From PubChem
CHX counter: counter-screen for Shiga toxin inhibitors: cycloheximide protein synthesis inhibition; max response, %; 12% of 300,000 active; cell reporter, cycloheximide protein synthesis inhibition counterscreen; in the data active = max response mostly above about 13%, no sharp cut-off; inactive = mostly below about 14%; also: read at 38.3 µM for the half of the compounds with a filed dose; 0% is about no effect
TbPYK inhibitor: T. brucei pyruvate kinase inhibition. 0.12% of 410,000 active. Potency, µM (top dose mostly 76.8 µM), inactives show at the top dose activity, negative = inhibition, hits mostly inhibitors. Q57TT1. TbPYK enzyme, Kinase-Glo Plus ATP luminescence, 45 min. AID 624173; also: potency is read from the fitted curve at half-maximal effect; % is scaled to controls: 0 for no effect and ±100 for the full control effect; nearly all actives have a fitted effect of over 50% in size
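Enzyme and substrate buffer are dispensed first and compound is pin-transferred. ADP at 130 uM final then starts the reaction, which runs 45 min at room temperature. Detection reagent is added for 10 min before luminescence is imaged.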
Shiga inhibitor: blocks Shiga toxin action in Vero cells. Vero cells, Shiga toxin protein synthesis inhibition reporter. 9.2% of 290,000 active. inhibition, % at 38.7 µM; in the data active = inhibition mostly above about 28%, no sharp cut-off; inactive = mostly below about 43%; also: 0% is about no effect
LmPK inh: LmPK (Leishmania mexicana) enzyme inhibition; Q27686; purified LmPK, Kinase-Glo ATP luminescence, 1 h; Potency, µM (series often up to 57.5 µM), without a hit: at the highest dose activity change, negative = inhibition, actives largely listed as inhibitors; 0.37% of 290,000 active; AID 1721; also: potency is read from the fitted curve at half-maximal effect; % is scaled to controls: 0 for no effect and ±100 for the full control effect
Target sequence (Q27686 whole entry, looked up): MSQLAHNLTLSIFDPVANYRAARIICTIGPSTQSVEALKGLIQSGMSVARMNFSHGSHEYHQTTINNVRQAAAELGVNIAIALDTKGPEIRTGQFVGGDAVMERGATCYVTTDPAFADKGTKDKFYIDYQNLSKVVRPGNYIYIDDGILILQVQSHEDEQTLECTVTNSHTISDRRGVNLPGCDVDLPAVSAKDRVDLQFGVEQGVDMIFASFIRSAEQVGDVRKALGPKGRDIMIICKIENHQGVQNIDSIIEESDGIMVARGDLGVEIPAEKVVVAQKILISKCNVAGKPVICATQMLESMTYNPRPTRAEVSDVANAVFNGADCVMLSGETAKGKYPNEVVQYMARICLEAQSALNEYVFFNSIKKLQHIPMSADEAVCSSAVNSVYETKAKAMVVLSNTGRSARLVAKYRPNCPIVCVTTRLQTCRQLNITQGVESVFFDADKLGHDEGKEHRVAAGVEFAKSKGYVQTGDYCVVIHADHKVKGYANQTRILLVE
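0.1 nM LmPK, 0.5 mM PEP, 0.1 mM ADP; 50 mM imidazole pH 7.2, 7 mM MgCl2, 50 mM KCl; 1 h RT. Kinase-Glo luminescence readout, normalized to no-enzyme (full inhibition) and uninhibited wells.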
Giardia FBPA inh: Giardia lamblia aldolase inhibition | A8B2U2 | Potency, µM (doses to about 59.6 µM), inactives show top-dose activity, negative = inhibition, actives largely listed as inhibitors | 0.71% of 290,000 active | purified Giardia FBPA; also: potency is read from the fitted curve at half-maximal effect; % is scaled to controls: 0 for no effect and ±100 for the full control effect; nearly all actives have a fitted effect of over 55% in size
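Giardia FBPA (40 nM reagent) was preincubated 10 min at RT with compound (up to 57.5 uM final), then substrate plus GAPDH/TPI/NAD/arsenate coupling system with diaphorase/resazurin was added; resorufin fluorescence (525/598 nm) was read after 20 min.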
RE007 growth inh: less growth of the S. pombe RE007 Vpr strain; Potency, µM (highest dose often 92.2 µM), for inactives: top-dose activity change, negative = less growth, usual class: inhibitors; 0.21% of 360,000 active; S. pombe RE007 Vpr strain, BacTiter-Glo ATP luminescence, 24 h; active = well fitted falling curve with a large enough effect; also: potency is read from the fitted curve at half-maximal effect; % is scaled to controls: 0 for no effect and ±100 for the full control effect; nearly all actives have a fitted effect of over 50% in size
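Fission yeast RE007 carrying one integrated HIV-1 vpr copy, seeded at OD 0.01 in PMG+AL medium with 23 nL pinned compound. Grown 24 h at 30 degrees; viability read by BacTiter-Glo luminescence after 5 min.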
Numbers without * were called inactive; [ ] = dose if it differs, or a comment. Many of the other results were omitted from the sample, so hits are more common in it than they were. Unless noted, calls follow the shape of the dose curve; as a rule, active = well fitted curve in the direction sought with a large enough effect; inconclusive = small, poorly fitted or top-dose-only effect, or another doubt; inactive = no such curve, though single readings can be large; an effect the other way counts as inactive or inconclusive.

Screening O=C(COC(=O)c1ccc2ccccc2n1)c1ccccc1 returned CHX counter 46*, TbPYK inhibitor -1%, Shiga inhibitor 52, LmPK inh 5%, Giardia FBPA inh 8% and RE007 growth inh -4%.
`CC(C)c1ccc(-c2nnn(CC(=O)N3CCCCC3)n2)cc1` gave CHX counter 9, TbPYK inhibitor 4%, LmPK inh 28%, Giardia FBPA inh 10% and RE007 growth inh -7%.
For Cc1ccc(OCc2cc(C(=O)NCCn3cccn3)no2)cc1C the results were CHX counter 22, TbPYK inhibitor -3%, Shiga inhibitor 48*, LmPK inh -8% and RE007 growth inh -5%.
COc1ccc(NC(=O)O/N=C/c2ccc(N(C)C)cc2)cc1 was read as CHX counter 33*, TbPYK inhibitor -2%, Shiga inhibitor 57*, LmPK inh -1%, Giardia FBPA inh -19% and RE007 growth inh -8%.
`N#Cc1ccc(CSc2nnc(-c3ccc(Br)cc3)o2)cc1` gave TbPYK inhibitor -5%.
For O=C(NCc1ccccc1)c1nc(S(=O)(=O)Cc2ccccc2)ncc1Cl the results were CHX counter 27*, TbPYK inhibitor -6%, Shiga inhibitor 48, LmPK inh -4% and RE007 growth inh -6%.
For CN(C)C(=O)CCSC(SCCC(=O)O)c1cccc(/C=C/c2ccc3ccc(Cl)cc3n2)c1 (centres undefined) the results were TbPYK inhibitor 0%.
`CCN1CCc2c(sc(NC(=O)c3ccc(S(=O)(=O)N4CCCC(C)C4)cc3)c2C(=O)OC)C1` (centres undefined) gave TbPYK inhibitor 1%.
`O=C(c1cc(-c2ccccc2Cl)on1)N1CCN(C(=O)c2ccco2)CC1` gave CHX counter -3, TbPYK inhibitor -14%, Shiga inhibitor -11, LmPK inh 1% and RE007 growth inh -19%.
COc1ccc(CSCC(=O)Nc2ccccc2SC)cc1 was read as CHX counter 0, TbPYK inhibitor -16%, Shiga inhibitor -10, LmPK inh 5%, Giardia FBPA inh -10% and RE007 growth inh -5%.
Nc1ccccc1-c1nnc(-c2ccccc2N)n1N was read as CHX counter 38*, TbPYK inhibitor 0%, Shiga inhibitor 57*, LmPK inh -4%, Giardia FBPA inh 0% and RE007 growth inh -5%.
Screening CC(=O)NCC1CCCN(C(=O)c2oc3c(F)cccc3c2C)C1 (centres undefined) returned CHX counter 14, TbPYK inhibitor 10%, Shiga inhibitor 26, LmPK inh 6%, Giardia FBPA inh -1% and RE007 growth inh -4%.
Cc1cnc(CNc2ncncc2-c2ccccc2C(F)(F)F)cn1 was read as Giardia FBPA inh 0%.
`COc1ccc(N2CCN(C(=O)c3ccc(NS(=O)(=O)c4cccc(F)c4)cc3)CC2)cc1` gave CHX counter 11*, TbPYK inhibitor 0%, Shiga inhibitor 12, LmPK inh -5%, Giardia FBPA inh -9% and RE007 growth inh -7%.
`O=C(COC(=O)c1n[nH]c2ccccc12)Nc1ccccc1` gave CHX counter 39*, TbPYK inhibitor 8%, Shiga inhibitor 57*, LmPK inh -5%, Giardia FBPA inh 2% and RE007 growth inh 4%.
c1ccc(COc2ccc(OCCCCN3CCCCC3)cc2)cc1 was read as CHX counter 55*, TbPYK inhibitor 17%, Shiga inhibitor 70*, LmPK inh 2%, Giardia FBPA inh inconclusive and RE007 growth inh -12%.
CCc1ccccc1NC(=O)c1cc(-c2cccc(O)c2)on1 was read as CHX counter 20*, TbPYK inhibitor -3%, Shiga inhibitor 61, LmPK inh 1%, Giardia FBPA inh -7% and RE007 growth inh 8%.
`Cc1cccc2nc(COc3ccc(Cl)c4cccnc34)cn12` gave CHX counter 33*, TbPYK inhibitor 2%, Shiga inhibitor 102*, LmPK inh -1%, Giardia FBPA inh -12% and RE007 growth inh inconclusive.
For O=C(Oc1ccccc1)N1CCC2(CC1)CCN(c1ccccc1)CC2 the results were TbPYK inhibitor 4% and Giardia FBPA inh 1%.
COc1cccc(/C=N\n2c(C)nnc2C)c1OC was read as CHX counter -3, TbPYK inhibitor 2%, Shiga inhibitor -7, LmPK inh -2%, Giardia FBPA inh 3% and RE007 growth inh -3%.
For O=C(CCC(=O)c1ccccc1)NCc1ccccc1 the results were CHX counter -1, TbPYK inhibitor -3%, Shiga inhibitor 17, LmPK inh 0%, Giardia FBPA inh 3% and RE007 growth inh -4%.
Cc1ccc2cccc(OCC(=O)c3cc(C)n(Cc4ccco4)c3C)c2n1 was read as CHX counter 25*, Shiga inhibitor 101, LmPK inh -14% and Giardia FBPA inh -27%.
Screening Cc1ccc(N2C(=O)N(CC(=O)Nc3ccccc3C)C(=O)C2C)cc1 (centres undefined) returned CHX counter 20*, TbPYK inhibitor 0%, Shiga inhibitor 18*, LmPK inh -6% and RE007 growth inh 11%.
O=C(O)CCC(=O)Nc1ccc(-n2ccc(C(F)(F)F)n2)cc1 was read as CHX counter 25*, TbPYK inhibitor -5%, Shiga inhibitor 42*, LmPK inh -2%, Giardia FBPA inh 2% and RE007 growth inh 5%.
CCC(=O)Nc1ccccc1C(=O)OC(c1ccccc1)c1ccccc1 was read as CHX counter 1, TbPYK inhibitor 8%, Shiga inhibitor 3, LmPK inh 4%, Giardia FBPA inh 6% and RE007 growth inh -1%.
Screening C=CCOC(=O)C(C(=O)CC)C(NC(=O)OC)c1ccc(F)cc1 (centres undefined) returned Giardia FBPA inh 3%[12.9 µM].
For COc1ccccc1Oc1ccc(Oc2ccccc2OC)cc1 the results were CHX counter 41*, TbPYK inhibitor -2%, Shiga inhibitor 45, LmPK inh 1%, Giardia FBPA inh 1% and RE007 growth inh -11%.
`COc1ccc(/C(C)=N/Nc2ccc(F)cc2F)c(O)c1` gave CHX counter 42*, TbPYK inhibitor -5%, Shiga inhibitor 74*, LmPK inh -1%, Giardia FBPA inh -3% and RE007 growth inh 4%.
`Cn1cc(Cl)c(C(=O)Nc2nccs2)n1` gave CHX counter 40*, TbPYK inhibitor -2%, Shiga inhibitor 71*, LmPK inh -3% and RE007 growth inh 1%.
`O=C(Nc1ccccc1)c1ccccc1N=Cc1ccccc1O` gave CHX counter 47*, TbPYK inhibitor -18%, Shiga inhibitor active, LmPK inh -2%, Giardia FBPA inh -13% and RE007 growth inh -23%.
